SNCA expr inhib: reduces expression of the alpha-synuclein gene; HEK-293 SNCA-luciferase knock-in, luminescence, 24 h; Potency, µM (titrated, usually from 57.2 µM), for inactives: top-dose activity change, negative = inhibition, most hits filed as inhibitors; actives 0.17% (n = 140,000); AID 1671194;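 note: potency is the fitted concentration of half-maximal effect; plate controls were DMSO cells for no effect and cell-free wells for full effect; nearly all actives have a fitted effect of over 45% in size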
KDM5B inhibitor: inhibitors of human KDM5B histone demethylase | KDM5B demethylase, FDH-coupled NADH fluorescence (FDH is formaldehyde dehydrogenase) | actives 2.6% (n = 220,000) | AID 1347165 | Potency, µM (titrated, usually from 57.7 µM), most hits filed as inhibitors | Q9UGL1; note: potency is the fitted concentration of half-maximal effect; 0% is about no effect; nearly all actives have a fitted effect of over 70% in size
Target sequence (Q9UGL1 whole entry, looked up): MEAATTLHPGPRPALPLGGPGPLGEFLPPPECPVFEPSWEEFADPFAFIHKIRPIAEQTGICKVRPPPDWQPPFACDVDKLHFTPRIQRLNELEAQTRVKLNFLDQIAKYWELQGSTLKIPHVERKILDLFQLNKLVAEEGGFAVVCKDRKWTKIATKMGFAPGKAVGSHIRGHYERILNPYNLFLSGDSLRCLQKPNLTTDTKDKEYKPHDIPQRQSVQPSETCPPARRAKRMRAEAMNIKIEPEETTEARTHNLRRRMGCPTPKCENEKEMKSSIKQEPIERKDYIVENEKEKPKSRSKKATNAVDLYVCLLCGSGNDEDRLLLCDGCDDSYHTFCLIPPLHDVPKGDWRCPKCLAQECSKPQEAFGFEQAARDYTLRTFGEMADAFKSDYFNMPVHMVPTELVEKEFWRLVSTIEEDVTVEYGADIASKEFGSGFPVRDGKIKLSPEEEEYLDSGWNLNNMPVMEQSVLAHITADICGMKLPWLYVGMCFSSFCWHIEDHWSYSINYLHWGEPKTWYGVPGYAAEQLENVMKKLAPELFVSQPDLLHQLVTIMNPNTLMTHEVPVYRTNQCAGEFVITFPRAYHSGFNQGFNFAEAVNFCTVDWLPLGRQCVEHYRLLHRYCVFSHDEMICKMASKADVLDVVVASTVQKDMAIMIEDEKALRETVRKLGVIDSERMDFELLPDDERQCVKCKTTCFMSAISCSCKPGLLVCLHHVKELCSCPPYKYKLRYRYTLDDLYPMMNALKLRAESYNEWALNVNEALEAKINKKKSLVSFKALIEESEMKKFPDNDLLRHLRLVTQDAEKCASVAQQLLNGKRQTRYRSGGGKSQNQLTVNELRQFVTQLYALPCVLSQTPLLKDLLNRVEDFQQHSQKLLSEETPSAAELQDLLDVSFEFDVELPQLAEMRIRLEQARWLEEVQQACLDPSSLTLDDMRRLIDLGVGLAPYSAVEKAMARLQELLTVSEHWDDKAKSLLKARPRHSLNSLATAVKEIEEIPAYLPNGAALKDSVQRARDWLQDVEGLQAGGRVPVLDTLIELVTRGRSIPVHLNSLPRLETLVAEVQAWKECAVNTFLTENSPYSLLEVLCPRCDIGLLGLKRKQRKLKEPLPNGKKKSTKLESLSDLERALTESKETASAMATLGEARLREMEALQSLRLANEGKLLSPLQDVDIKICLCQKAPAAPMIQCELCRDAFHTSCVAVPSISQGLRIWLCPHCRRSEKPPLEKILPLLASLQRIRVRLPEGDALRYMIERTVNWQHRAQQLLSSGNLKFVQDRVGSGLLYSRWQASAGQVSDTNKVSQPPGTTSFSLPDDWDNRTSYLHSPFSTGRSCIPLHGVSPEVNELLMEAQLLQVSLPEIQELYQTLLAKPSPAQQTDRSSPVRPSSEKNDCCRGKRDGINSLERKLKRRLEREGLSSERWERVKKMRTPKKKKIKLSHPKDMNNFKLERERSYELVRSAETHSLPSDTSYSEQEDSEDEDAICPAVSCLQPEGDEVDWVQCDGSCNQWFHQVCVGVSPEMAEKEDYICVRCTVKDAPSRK
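qHTS format, multiple compound concentrations. Buffer 50 mM HEPES pH 7.5/0.01% Tween-20; 200 nM KDM5BΔAP final; 10 min compound preincubation; substrate-mix levels 12.5 µM peptide, 25 µM α-KG, 0.25 mM NAD⁺; 30 min RT; ΔRFU.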
HEK293 viab: reduces viability of HEK-293 SNCA reporter cells | HEK-293-SNCA-luc viability, GF-AFC fluorescence, 24 h | Potency, µM (doses to about 57.1 µM), without a hit: at the top dose activity change, negative = cytotoxicity, hits mostly cytotoxic | actives 0.12% (n = 150,000);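 note: potency is the fitted concentration of half-maximal effect; 0% = DMSO-treated cells and -100% = medium-only wells without cells; nearly all actives have a fitted effect of over 30% in size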
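HEK-293-SNCA-luc cells (1500/well) plated 24 h, then exposed 24 h to a dilution series; GF-AFC added 30 min at 37C, fluorescence 405/540 nm; normalised to medium-only and DMSO wells, Hill fit.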
IP6K1 inh: inhibitors of human IP6K1; IP6K1 kinase, ADP-Glo luminescence, 2 h; hits give low values; Q92551; activity change, % (series mostly up to about 58 µM); actives 0.81% (n = 140,000); in the data active = activity change below about -25%; note: % is set by controls: 0 for no effect and ±100 for the full control effect
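ADP-Glo luminescence measures ADP made by human IP6K1 during a 2 h RT reaction with ATP/IP6 (mix at 1.3 mM/130 uM); top library doses 57.5 and 19.1 uM final.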
Numbers without * were called inactive; i = inactive; ? = inconclusive; . = no result shown; ! = not confirmed by another sample; [ ] = another dose, or the depositor's remark. The list is not random: actives were taken first. Their share in the collection is about 2.9%. Unless noted, calls come from the whole dose curve; as a rule, active = well fitted curve in the direction sought with a large enough effect; inconclusive = small, poorly fitted or top-dose-only effect, or another doubt; inactive = no such curve, though single readings can be large; an effect the other way counts as inactive or inconclusive.

SMILES | SNCA expr inhib | KDM5B inhibitor | HEK293 viab | IP6K1 inh
COc1cccc(-c2nc(-c3ccc(F)cc3)cs2)c1 | . | i | . | .
COc1cccc(-c2ccnc3nc(CC(C)C)nn23)c1 | 9% | 25µM* | 1% | -3
COCCn1nc(C(=O)NCC(c2ccccc2OC)N2CCCC2)ccc1=O (centres undefined) | . | i | . | .
O=C(NCc1ccccc1)c1ccc2c(c1)N(Cc1ccccc1)C(=O)c1ccccc1S2(=O)=O | 11% | i | -3% | 10
Cc1ccccc1C(=O)N1CCC(N2C(=O)c3c(c(C)nn3-c3ccccc3)C2C)CC1 (centres undefined) | . | . | . | -4
Cc1ccc(-c2cc3c(=O)n(CCNC(=O)c4ccc(Cl)cc4)ccn3n2)cc1C | 17% | 14µM* | -12% | -4
COC(=O)c1ccc(CNC(=O)C(C)(C)c2ccccc2)cc1 | . | i | . | .
CC(=O)NCCNc1cc(C)c2ccc(Cl)cc2n1 | 3% | 25µM* | -4% | 56
Cc1cccc(CN2CCCn3nc(C)c(-c4ccccc4-c4ccccc4)c32)n1 | 4.5µM* | ? | ? | 3
Cc1noc2c(-c3ccc(N4CCOCC4)cc3)cc(-c3cccs3)nc12 | ? | i | 30%[87.6 µM] | -19
COc1ccc(CNC(=O)C2CCN(S(=O)(=O)c3ccc(C)cc3)CC2)cc1 | -8% | i | 3% | 16
CN(Cc1ccccc1)C(=O)c1ccnc(-c2nnc3ccc(N(C)c4ccccc4)nn23)c1 | 1% | i | -10% | -3
Cc1cccc(CN2C[C@@H]3[C@H](C2)N(Cc2ccc(O)cc2)C(=O)C(C)(C)[S+]3(=O)[O-])c1 | 4%[87.6 µM] | i | -10%[87.6 µM] | 23
CN1C(=O)C(CC(=O)N2CCC(CN)CC2)(Cc2ccccc2)c2ccccc21 (centres undefined) | -36% | i | -8% | 7
Cc1[nH]c2ccccc2c1C(=O)CN1C(=O)CC2(CCCC2)C1=O | . | i | . | .
Cn1nc(-c2nncn2CC2CC2)c2c1CCN(C(=O)C1CC1)C2 | 1% | i | 3% | -3
CCCc1noc(-c2cccn3c(CNC(=O)Cc4ccccc4Cl)nnc23)n1 | ? | ? | -2% | 22
O=C(CN1CCCc2nc(-c3ccccc3)ncc2C1=O)NCC1CC1 | -5% | . | -16% | -5
N#Cc1cccc(CN2CC(COc3ccccc3)C3(C2)CN(c2ccccc2)C3)c1 (centres undefined) | -21%[87.6 µM] | 40µM* | -4%[87.6 µM] | 12
Cc1cc(NC(=O)CSc2nc3c([nH]c4ccccc43)c(=O)n2-c2cccc(Cl)c2)no1 | -19% | ? | -9% | -8
COc1cccc(NC(=O)Cc2c[nH]c3ncc(-c4cccnc4OC)cc23)c1 | -14%[87.6 µM] | ? | ? | -12
O=C(N[C@@H]1CN(c2ncccn2)C[C@H]1CO)c1ccoc1 | 22% | 13µM* | 1% | 7
COC(=O)C1=CN(CC(=O)Nc2ccc(F)cc2)S(=O)(=O)N=C1C | 14% | i | 7% | 0
Cc1ccccc1Cn1cc(-c2ccncc2)cc1C(=O)N1CCCC1 | -6% | ? | 18% | -7
COc1cccc(NC(=O)CCC2CCN(S(=O)(=O)c3c(C)noc3C)CC2)c1 | -18% | i | 2% | 8
SMILES | SNCA expr inhib | KDM5B inhibitor | HEK293 viab | IP6K1 inh
CCOc1ccccc1C(=O)NC(C(=O)OCc1ccccc1)C(C)C (centres undefined) | . | i | . | .
COc1ccc(OC)c(NC(=O)Cn2c(-c3ccc(F)cc3)nc(C)c(CCO)c2=O)c1 | -7% | 20µM* | 12% | -5
COc1ccccc1NC(=O)Cn1c(C)ccc(NC(=O)Nc2ccc(C)cc2)c1=O | 14% | 18µM* | -22% | -7
CS(=O)(=O)N1C[C@H]2CCN(C(=O)c3ccc4[nH]ccc4c3)C[C@H]21 | 14% | i | 1%[12.5 µM] | 11
COc1ccc(C(=O)NC(C)c2nncn2C)cc1OC1CCN(C(C)=O)CC1 (centres undefined) | -23% | i | -1% | -9
COc1ccc(-c2ccc(C(=O)NC(C)C)c(Cl)c2)nn1 | . | . | . | -11
C[C@@H](NC(=O)Nc1ccc(Cl)cc1)c1onc(-c2ccccc2)c1C(=O)O | 1%[87.6 µM] | i | 4%[87.6 µM] | 3
COc1ncccc1-c1cnc2[nH]cc(CC(=O)N3CCOCC3)c2c1 | 29%[87.6 µM] | 35µM* | -6%[87.6 µM] | -13
CN(C)C[C@@H]1CN(c2ncccn2)C[C@H]1NS(=O)(=O)c1cccnc1 | 6% | 25µM* | -8% | 2
O=C(Cc1ccccn1)NC1CCCN(c2ccc3nnc(-c4ccccc4)n3n2)C1 (centres undefined) | . | . | . | -3
O=C(N[C@H](c1cccs1)C1CC(O)C1)c1ccc(N2CCOCC2)cc1 (some centres undefined) | -5% | i | -5% | 12
Cc1nc(CC2CCN(c3nccc(-c4cccnc4)n3)CC2)no1 | 1% | 22µM* | -3% | -7
Cc1cc(=O)n(CC(=O)Nc2ccc(C(C)C)cc2)c(N2CCc3ccccc3C2)n1 | 3% | i | -1% | 15
Cn1cc(NC(=O)C2CC(=O)N(c3n[nH]c4cccc(F)c34)C2)cn1 (centres undefined) | -31% | i | 5% | 7
O=c1c2c(n(Cc3cccnc3)n1CCc1ccccc1)CN(CC1CC1)CC2 | ? | ? | 4%[87.6 µM] | 1
Cc1noc(-c2ccn3c(CNC(=O)c4ccccc4Cl)nnc3c2)n1 | -3% | 28µM* | -11% | -3
O=C(NCc1nnc2ccc(-c3ccccc3)nn12)c1ccc(F)cc1Cl | 1% | 28µM* | -12% | -5
CN(C)C(=O)c1ccnc2[nH]ccc12 | -4%[87.6 µM] | 126µM* | ? | -3
O=c1c2c(n(Cc3ccccc3)n1-c1ccccc1)CN(Cc1cccnc1)CC2 | 30%[87.6 µM] | 32µM* | -3%[87.6 µM] | -1
CN1CCN(c2ccc(C(=O)Nc3n[nH]c4ccc(Cc5cc(F)cc(F)c5)cc34)c(NC3CCOCC3)c2)CC1 | ? | . | 27µM*! | -12
COc1ccc(-c2cc3c(=O)n(CCNC(=O)c4c(F)cccc4F)ccn3n2)cc1 | 5% | 22µM* | 0% | 3
CC(C)c1cc(C(=O)N2CCN(c3ncccc3C#N)CC2)n(C)n1 | -3% | 32µM* | -3% | 20
Cc1ccc(CN2C(=O)C(=O)c3cc(Br)cc(C)c32)cc1 | 22µM* | ? | ? | -9
Fc1ccccc1OCC1CCCN(c2nccc(-c3cccnc3)n2)C1 (centres undefined) | -9% | 28µM* | 4% | 0
O=C(Cc1c[nH]c2ncc(-c3ccc(F)cc3)cc12)N1CCOCC1 | 1%[87.6 µM] | 28µM* | -2%[87.6 µM] | -21
O=C(N[C@@H]1C[C@H](Cn2cc(CN3CCS(=O)(=O)CC3)nn2)[C@@H](O)[C@H]1O)c1cncnc1 | -13% | 14µM* | -2% | 8
CSc1ccc(C(=O)N2CCN(Cc3ccccc3)CC(O)C2)cc1 (centres undefined) | -23% | i | -2% | -9
O=C(Nc1ccccc1)c1nc2c(o1)CCN(Cc1cccs1)CC2 | 11µM* | ? | -2%[87.6 µM] | -17

Screening results from PubChem.
